These results are taken from PubChem BioAssay (EPA / NIEHS).

Active and inactive are the calls of the source. The calls were made as follows: active = hit-call score of the fitted dose curve at least 0.9, where 1 is the maximum; inactive = score below 0.9.

Test [1] is described as follows: ATG_CRE_CIS: Attagene CIS-FACTORIAL HepG2 Assay for human cAMP Responsive Element (CRE) binding protein 3 (AID 2282926). Conditions: HepG2 CRE cis-reporter, Attagene multiplexed mRNA; actives raise or lower the signal. Put shortly:
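Capillary electrophoresis of 6-FAM-labelled, HpaI-digested PCR products quantified reporter transcripts. These came from HepG2 transiently transfected with cis-element reporters and exposed to test chemicals for 24 hours, with DMSO defining baseline activity.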

For test [2], the target named is CCAAT/enhancer-binding protein beta (Homo sapiens) (UniProt P17676). Description: ATG_C_EBP_CIS: Attagene CIS-FACTORIAL HepG2 Assay for human CCAAT/Enhancer Binding Protein (C/EBP) beta (AID 2282927). Conditions: HepG2 Attagene cis-factorial transcription factor reporter; actives raise or lower the signal. In short, it runs like this:
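HepG2, transient MRTU transfection, 24 h treatment. RT-PCR plus CE fluorescence; DMSO negative control, bidirectional fit.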

Test [3] can be described thus: ATG_CMV_CIS: Attagene CIS-FACTORIAL HepG2 Assay for human CMV (Internal Marker) (AID 2282928).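 Also: endpoint acts as a background internal control marker rather than a target.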 Conditions: HepG2 CMV promoter reporter, transcription factor profiling; actives raise or lower the signal. In short, it runs like this: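 Bidirectional fits against DMSO are applied to reporter mRNA, read by RT-PCR with capillary electrophoresis, from HepG2 cells exposed 24 h. The endpoint serves as an internal CMV background marker within the cis-factorial reporter panel.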

A short description of test [4]: ATG_DR4_LXR_CIS: Attagene CIS-FACTORIAL HepG2 Assay for human Liver X Receptor (LXR), DR4 submotif (AID 2282929). To be noted: HepG2 Attagene DR4 cis-reporter, mRNA transcription; actives raise or lower the signal. Put shortly: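 HepG2, transient MRTU transfection, cis-element (DR4) promoter; 24 h compound exposure; total RNA → oligo(dT) RT → PCR → 6-FAM primer extension → HpaI cut → CE. Gain/loss vs DMSO, bidirectional fit.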

Test [5] can be described thus: ATG_AP_2_CIS: Attagene CIS-FACTORIAL HepG2 Assay for human Activator Protein 2 (AP-2) (AID 2282932). To be noted: HepG2 AP-2 cis-reporter, Attagene transcription factor profiling; actives raise or lower the signal. Put shortly:
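Read-out: fluorescent reporter mRNA via RT-PCR and capillary electrophoresis, 24 h post-dose in transiently transfected HepG2. Endogenous factors drive cis-promoter reporters; gain or loss of signal fitted bidirectionally against DMSO.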

Test [6] can be described thus: ATG_BRE_CIS: Attagene CIS-FACTORIAL HepG2 Assay for human Bone Morphogenetic Protein (BMP) Response Element (BRE) (AID 2282933). Conditions: HepG2 BMP response element reporter, Attagene transcription factor profiling; actives raise or lower the signal. Put shortly:
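Endogenous transcription factor activity at a BMP response element was monitored in transfected HepG2 cells 24 h after dosing. Fluorescent RT-PCR products were resolved by capillary electrophoresis, and activity was fitted in both directions versus DMSO.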

The target in test [7] is Retinoic acid receptor alpha (Homo sapiens) (UniProt P10276). The experiment in a line: ATG_DR5_RAR_CIS: Attagene CIS-FACTORIAL HepG2 Assay for human Retinoic Acid Receptor Alpha (RARE), DR5 submotif (AID 2282934). Conditions: HepG2 Attagene cis-factorial RARE DR5 reporter, mRNA; actives raise or lower the signal. Put shortly: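 After 24 h of chemical exposure, transiently transfected HepG2 cells were lysed for total RNA; the DR5-regulated reporter transcript was quantified via RT-PCR and capillary electrophoresis, with activity fitted bidirectionally against DMSO.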

Test [8] has as its target Transcription factor E2F1 (Homo sapiens) (UniProt Q01094). The experiment in a line: ATG_E2F_CIS: Attagene CIS-FACTORIAL HepG2 Assay for human E2F Transcription Factor 1 (AID 2282935). To be noted: HepG2 Attagene cis-reporter, E2F reporter RNA transcripts; actives raise or lower the signal. Put shortly: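 Transient MRTU transfection of HepG2; 24 h compound exposure; RNA → oligo(dT) RT → PCR → FAM label → HpaI cut → CE fluorescence. Gain/loss of signal fit against DMSO.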

The nature of test [9]: ATG_AP_1_CIS: Attagene CIS-FACTORIAL HepG2 Assay for human Activator Protein 1 (AP-1) (AID 2282931). Conditions: HepG2 Attagene cis-factorial AP-1 reporter mRNA; actives raise or lower the signal. In short, it runs like this: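 Transient MRTU transfection of HepG2 → 24 h chemical treatment → RNA isolation, RT-PCR, 6-FAM labelling, HpaI digest → capillary electrophoresis. Fit: bidirectional, DMSO negative control.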

Test [10] deals with Aryl hydrocarbon receptor (Homo sapiens) (UniProt P35869). The experiment in a line: ATG_Ahr_CIS: Attagene CIS-FACTORIAL HepG2 Assay for human Aryl Hydrocarbon Receptor (Ahr) (AID 2282930). To be noted: HepG2 AhR cis-factorial reporter transcription; actives raise or lower the signal. In short, it runs like this: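 Endogenous factor activity is tracked through cis-promoter reporter units transfected into HepG2 cells. Transcript levels at 24 h are read by fluorescent RT-PCR and capillary electrophoresis, with activity in either direction scored relative to DMSO.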
Sequence of Aryl hydrocarbon receptor (Homo sapiens) (P35869 whole entry, looked up): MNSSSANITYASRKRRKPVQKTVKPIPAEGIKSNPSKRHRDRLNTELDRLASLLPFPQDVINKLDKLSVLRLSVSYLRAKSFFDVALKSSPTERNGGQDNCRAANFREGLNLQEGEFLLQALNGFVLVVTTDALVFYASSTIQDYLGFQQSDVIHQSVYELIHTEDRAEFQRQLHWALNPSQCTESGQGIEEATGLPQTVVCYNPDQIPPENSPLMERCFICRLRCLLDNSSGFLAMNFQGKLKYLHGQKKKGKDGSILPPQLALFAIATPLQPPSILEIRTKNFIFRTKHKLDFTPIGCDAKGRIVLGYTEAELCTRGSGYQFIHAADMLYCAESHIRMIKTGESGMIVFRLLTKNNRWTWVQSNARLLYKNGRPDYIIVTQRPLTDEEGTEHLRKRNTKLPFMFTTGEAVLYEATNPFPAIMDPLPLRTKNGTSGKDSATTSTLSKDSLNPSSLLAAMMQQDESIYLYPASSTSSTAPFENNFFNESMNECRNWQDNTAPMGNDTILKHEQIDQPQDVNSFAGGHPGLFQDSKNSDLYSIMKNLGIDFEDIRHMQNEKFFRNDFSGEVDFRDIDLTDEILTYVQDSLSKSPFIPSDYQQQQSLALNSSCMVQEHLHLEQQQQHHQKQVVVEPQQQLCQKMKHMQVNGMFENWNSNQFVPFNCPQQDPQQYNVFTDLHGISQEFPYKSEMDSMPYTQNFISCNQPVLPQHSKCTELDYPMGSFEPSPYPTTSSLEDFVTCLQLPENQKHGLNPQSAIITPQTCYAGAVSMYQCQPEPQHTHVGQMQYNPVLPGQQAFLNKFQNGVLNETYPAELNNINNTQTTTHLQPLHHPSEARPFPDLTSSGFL

Sequence of Transcription factor E2F1 (Homo sapiens) (Q01094 whole entry, looked up): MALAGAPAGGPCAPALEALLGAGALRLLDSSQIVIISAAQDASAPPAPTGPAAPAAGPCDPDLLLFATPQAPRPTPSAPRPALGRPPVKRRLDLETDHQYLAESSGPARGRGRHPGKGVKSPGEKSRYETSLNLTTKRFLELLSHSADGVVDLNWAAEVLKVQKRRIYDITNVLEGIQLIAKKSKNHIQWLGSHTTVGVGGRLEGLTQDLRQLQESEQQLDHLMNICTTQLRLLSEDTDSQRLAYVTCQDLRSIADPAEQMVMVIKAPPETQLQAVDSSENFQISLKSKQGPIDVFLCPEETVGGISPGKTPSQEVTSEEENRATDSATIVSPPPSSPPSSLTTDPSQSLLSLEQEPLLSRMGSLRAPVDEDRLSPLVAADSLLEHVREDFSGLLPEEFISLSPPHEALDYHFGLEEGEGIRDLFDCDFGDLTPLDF
Sequence of CCAAT/enhancer-binding protein beta (Homo sapiens) (P17676 whole entry, looked up): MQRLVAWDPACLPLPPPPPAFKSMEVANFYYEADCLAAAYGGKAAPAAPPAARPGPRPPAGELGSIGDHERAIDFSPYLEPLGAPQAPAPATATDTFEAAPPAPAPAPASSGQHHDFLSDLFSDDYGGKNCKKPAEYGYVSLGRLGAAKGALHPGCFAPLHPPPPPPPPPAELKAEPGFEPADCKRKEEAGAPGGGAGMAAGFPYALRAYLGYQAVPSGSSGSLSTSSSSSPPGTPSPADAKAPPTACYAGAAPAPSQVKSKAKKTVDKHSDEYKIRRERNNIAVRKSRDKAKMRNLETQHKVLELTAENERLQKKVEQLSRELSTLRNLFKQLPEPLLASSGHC
Sequence of Retinoic acid receptor alpha (Homo sapiens) (P10276 whole entry, looked up): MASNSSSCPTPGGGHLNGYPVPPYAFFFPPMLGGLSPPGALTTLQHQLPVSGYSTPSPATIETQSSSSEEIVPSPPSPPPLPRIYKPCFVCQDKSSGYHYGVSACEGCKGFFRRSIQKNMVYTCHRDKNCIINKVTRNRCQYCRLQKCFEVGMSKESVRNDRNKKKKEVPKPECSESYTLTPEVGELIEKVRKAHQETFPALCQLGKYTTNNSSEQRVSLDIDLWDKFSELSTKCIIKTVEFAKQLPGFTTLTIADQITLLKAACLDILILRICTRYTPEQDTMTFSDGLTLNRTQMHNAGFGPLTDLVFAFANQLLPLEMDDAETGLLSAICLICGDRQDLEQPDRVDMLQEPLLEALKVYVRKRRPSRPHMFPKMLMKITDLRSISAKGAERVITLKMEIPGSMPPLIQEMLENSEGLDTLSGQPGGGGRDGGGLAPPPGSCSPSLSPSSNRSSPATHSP

In the case of `CC1(C)OC[C@@H]2O[C@@]3(C(=O)O)OC(C)(C)O[C@H]3[C@@H]2O1`, the molecule was called inactive in test [1], in [2], in test [3], in test [4], in [5] and in test [6]. The call in test [7] and in test [8] was inactive.
With `O=C1C(c2[nH]c3ccc(S(=O)(=O)O)cc3c2O)=Nc2ccc(S(=O)(=O)O)cc21`, the outcome in test [1], in [2], in test [3], in test [4], in test [9] and in [5] was inactive. Further, the outcome in test [6], in [7] and in test [8] was inactive.
As usually defined, the AC50 is the midpoint of the concentration-response curve, whichever way the signal moves. As for `O=C1CCCCCCCCCCOCCCCO1`, the result in test [1], in [2], in test [3], in [9], in [5] and in test [7] was inactive. For the same molecule, in test [8], the outcome was inactive. Besides, the AC50 in [4] was 74.1 µM (active); in test [6] it was 100 µM (active).
As for `OC1C(O)C(O)C(O)C(O)C1O` (centres undefined), the call in [1], in [2], in test [3], in test [4], in test [5] and in [6] was inactive. Further, the outcome in [8] was inactive.
For the molecule `CC(C)=CCCC(C)=CCCC(C)=CCO`, the call in [1], in test [2], in [3], in test [4], in [9] and in [6] was inactive. Besides, the result in test [7] and in test [8] was inactive.
On to `C=CCOC(=O)CCC1CCCCC1`, for which the result in test [1], in test [2], in [3], in test [4], in test [9] and in [5] was inactive. Also, the call in test [8] was inactive.
Take `CC(=O)C(=O)O`: the call in test [1], in test [3], in test [4], in [10], in [9] and in test [5] was inactive. The outcome in [6], in [7] and in test [8] was inactive.
In the case of `CC(=O)/C=C/C1=C(C)CCCC1(C)C`, the molecule was classed as inactive in test [1], in test [2], in test [3], in test [4], in test [9] and in [5]. Moreover, the result in test [6] and in test [8] was inactive.
Take `COC(=O)C1=C(C)NC(C)=C(C(=O)OCCN(C)Cc2ccccc2)C1c1cccc([N+](=O)[O-])c1` (centres undefined): the result in [1], in test [3] and in [9] was inactive. Also, the AC50 in test [2] was 15.5 µM (active); in test [4] it was 8.22 µM (active); in [5], 26.5 µM (active); in test [6], 17.9 µM (active); in test [8] it was 25 µM (active).
`O=c1cc(-c2ccccc2)oc2cc(O)cc(O)c12`: the molecule was called inactive in test [1], in test [2], in test [9], in test [5], in [6] and in test [7]. In addition, in [8], the outcome was inactive. Also, the AC50 in test [3] was 3.31 µM (active); in test [4] it was 7.76 µM (active).
With `O=C[C@@H](O)[C@H](O)[C@H](O)CO`, the result in test [1], in [2], in test [3], in test [4], in [9] and in test [5] was inactive. The result in test [6], in [7] and in [8] was inactive.
Regarding `CCCCC[Si](OCC)(OCC)OCC`, the outcome in test [1], in test [2], in test [3], in test [4], in test [9] and in test [5] was inactive. Further, the molecule was called inactive in test [6], in test [7] and in [8].
With `CCC(=O)/C=C/C1C(C)=CCCC1(C)C` (centres undefined), the call in test [1], in test [2], in test [3], in [4], in [9] and in [5] was inactive. For the same molecule, the call in test [6] and in test [8] was inactive.
As for `CCCC/C=C\CCCCCCCCCC=O`, the molecule was called inactive in test [1], in test [2], in test [3], in test [4], in [9] and in test [5]. Also, the result in test [6] and in test [8] was inactive.
`CCCCCCCCC=O`: the molecule was called inactive in [1], in [2], in test [3], in [4], in test [9] and in test [5]. Further, the molecule was called inactive in test [6] and in test [8].
